This is an account of results in PubChem BioAssay (NCI).

About 83,000 compounds went through this panel and 20% of them were active in at least one assay; those are over-represented in the sample as a whole.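 Growth was measured after 48 h exposure to one concentration of compound in 96-well plates. Values under 10 count as active.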 A number with no mark means an inactive call. Active and inactive are the calls of the source.

One experiment relates to SK-MEL-2 melanoma. Put plainly: NCI-60 one-dose screen, 48 h (100 = growth as untreated, 0 = no growth, -100 = all killed). The note with it: 10 µM unless noted.
As for `N#CC(C#N)C(C#N)C#N`, the growth is 109%.
The same measure, in the same setting: the value for `CCOC(=O)c1sc(NC(=O)COc2cccc(/C=C3\CCc4cc(OC)ccc4C3=O)c2)nc1C` was 42.6%; that for `COc1cnc2c(c1)C(=O)c1c-2n(CCCN2CCOCC2)c(=O)c2cc(F)ccc12` was 21.4%.
On the same count and under the same terms, as for `CCN1CC2=C(Nc3nc(SC)[nH]c(=O)c3C2c2cc(OC)c(OC)c(OC)c2)/C(=C/c2cc(OC)c(OC)c(OC)c2)C1` (configuration not stated), the figure is 117%; as for `CCOC(=O)CCC(=O)O[C@H]1[C@H](O[C@@H]2[C@@H](C)[C@H](O[C@H]3C[C@@](C)(OC)[C@@H](O)[C@H](C)O3)[C@@H](C)C(=O)O[C@H](CC)[C@@](C)(O)[C@H](O)[C@@H](C)C(=O)[C@H](C)C[C@@]2(C)O)O[C@H](C)C[C@@H]1N(C)C`, 121%; as for `CNCCCn1c2c(c3ccc(F)cc3c1=O)C(=O)c1cc(OC)cnc1-2`, -9.66% (active).
On the same count and under the same terms, the value for `NC(=NCCCCCCN=C(N)/N=C(\N)Nc1ccc(Cl)cc1)/N=C(\N)Nc1ccc(Cl)cc1` was -31.8% (active); that for `O=C1CSC(c2ccccc2Cl)N1c1nnc(Cn2nnc3ccccc32)o1` (configuration not stated) was 91.7%.
As to `O=C(O)CCC(=O)OC[C@@H](NC(=O)C(Cl)Cl)[C@H](O)c1ccc([N+](=O)[O-])cc1`, the growth is 105%.
Still for that read-out and setting: as for `COc1ccc(-c2cc(-c3nnc(SCC(=O)Nc4ccc(C(C)=O)cc4)n3-c3ccccc3)c3ccccc3n2)cc1OC`, the figure is 97.9%; as for `C[C@H](C(=O)N[C@@H](Cc1ccc(-c2ccccc2)cc1)C(=O)NC1CC(C)(C)N(C)C(C)(C)C1)c1ccc(-c2ccccc2)c(F)c1`, -70.9% (active).
In the case of `O=C(O)C1C(c2ccccc2)c2ccccc2C(O)C1CO` (configuration not stated), the growth was 98.7%.
For `CSc1nc(Nc2ccc(S(=O)(=O)Nc3ccon3)cc2)c(C#N)c(-c2ccc(Cl)cc2)n1`, the growth was 99.3%.
The same measure, in the same setting: the value for `Cc1cc(C)c(C(=O)c2cccs2)c(C)c1` was 100%.
For `COC(=O)C1(NC(=O)CNC(=O)OCc2ccccc2)CCCC1`, the growth was 102%.
For the molecule `Cc1cc(C)nc(NS(=O)(=O)c2ccc(Nc3nc4nc(SCc5ccccc5)nc(-c5ccc(O)cc5)c4c(=O)[nH]3)cc2)n1`, the growth was 92%.
As to `Nc1ccc(N=Nc2ccccc2)cc1[N+](=O)[O-]`, the growth is 87.2%.
Turning to `NS(=O)(=O)c1cc2c(cc1Cl)NC=NS2(=O)=O`, the growth is 103%.
On the same count and under the same terms, as for `CCOC(=O)C1=CCC(n2cc(C)c(=O)[nH]c2=O)O1` (configuration not stated), the figure is 105%; as for `C[C@@H]1C[C@@H]([C@@H](CC2CC(=O)NC(=O)C2)OC(=O)CC(=O)c2ccccc2)C(=O)[C@@H](C)C1`, 12.5%.
In the case of `OCc1n(Cc2ccc3ccccc3c2)cc[n+]1Cc1ccc2ccccc2c1`, the growth is 67.7%.
The same measure, in the same setting: as for `COc1cnc2c(c1)C(=O)c1c-2n(CCCNC2=NCCS2)c(=O)c2cc(F)ccc12`, the figure is 90.7%; as for `Cc1onc(-c2ccccc2Cl)c1C(=O)N[C@@H]1C(=O)N2[C@@H]1SC(C)(C)[C@@H]2C(=O)O`, 110%; as for `C[C@H]1O[C@@H](O[C@H]2[C@@H](O)C[C@H](O[C@H]3[C@@H](O)C[C@H](O[C@H]4CC[C@]5(C)C6C[C@@H](O)[C@]7(C)[C@@H](C8=CC(=O)OC8)CC[C@]7(O)C6CC[C@@H]5C4)O[C@@H]3C)O[C@@H]2C)C[C@H](O)[C@@H]1O` (some centres not stated), -72.8% (active).
On the same count and under the same terms, the value for `CC1CN(/N=C/c2ccc([N+](=O)[O-])o2)C(=N)O1` (configuration not stated) was 123%; that for `O=C1NCCc2c1noc2-c1ccccc1` was 101%; that for `CC(=O)c1ccccc1NC(=O)C(C)(c1ccccc1)c1ccccc1` was 70%.
For `Cc1n(Cc2ccc3ccccc3c2)c2ccccc2[n+]1Cc1ccc2ccccc2c1`, the growth is -74.6% (active).

Another experiment concerns EKVX NSCLC. The experiment is described as above. The note with it: 10 µM unless noted.
With `COc1ccc2c(c1)C(=Nc1cc(OC)c(OC)c(OC)c1)C(=O)N2`, the growth was 97%.
On the same count and under the same terms, the value for `COc1cnc2c(c1)C(=O)c1c-2n(CCCn2ccnc2)c(=O)c2cc(F)ccc12` was 11.4%.
Turning to `C[C@]12CCC(=O)C=C1CCC1C2[C@@H](O)C[C@@]2(C)C1CC[C@]2(O)C(=O)COC(=O)CCC(=O)O` (some centres not stated), the growth is 78.7%.
The same measure, in the same setting: as for `C[C@@H]1[C@H]2[C@H](C=C3[C@@H]4CC[C@H]5Cc6nc7c(nc6C[C@]5(C)[C@H]4C[C@@H](O)[C@@]32C)C[C@@H]2CC[C@H]3C4=C[C@@H]5O[C@@]6(CC[C@](C)(CO)O6)[C@@H](C)[C@@]5(O)[C@@]4(C)[C@H](O)C[C@@H]3[C@@]2(C)C7)O[C@]12CCC(C)(C)O2`, the figure is 21.8%; as for `CCOC(=O)/C=C1/SC(=Nc2ccc(C#N)cc2)N(Cc2ccco2)C1=O`, 74%; as for `C[C@H](C(=O)N[C@@H](Cc1ccc(-c2ccccc2)cc1)C(=O)NC1CC(C)(C)NC(C)(C)C1)c1ccc(-c2ccccc2)c(F)c1`, -7.01% (active).
Still for that read-out and setting: as for `Nc1ccccc1C#Cc1ccccc1C#Cc1ccc(OCCCCCCOc2ccc(C#Cc3ccccc3C#Cc3ccccc3N)cc2)cc1`, the figure is 89.3%; as for `CCSc1nc(-c2ccco2)n2nc(-c3ccco3)cc2n1`, 76.1%; as for `CN(C)c1ccc(-c2nc3ncc(Br)cc3o2)cc1`, 78.4%.
Same read-out and setting: the value for `CN1CCN(c2nc3scc(-c4ccccc4)c3c(=O)[nH]2)CC1` was 90.3%.
Take `CC(=O)OC1Oc2cc(C)c(C)cc2-c2oc(=O)c(-c3ccccc3)cc21` (configuration not stated): the growth was 40.5%.
The same measure, in the same setting: the value for `N#CC(C#N)C(C#N)C#N` was 99.7%; that for `CCOC(=O)c1sc(NC(=O)COc2cccc(/C=C3\CCc4cc(OC)ccc4C3=O)c2)nc1C` was 82.9%.
On the same count and under the same terms, the value for `COc1cnc2c(c1)C(=O)c1c-2n(CCCN2CCOCC2)c(=O)c2cc(F)ccc12` was 17.7%; that for `CCN1CC2=C(Nc3nc(SC)[nH]c(=O)c3C2c2cc(OC)c(OC)c(OC)c2)/C(=C/c2cc(OC)c(OC)c(OC)c2)C1` (configuration not stated) was 87.3%; that for `CCOC(=O)CCC(=O)O[C@H]1[C@H](O[C@@H]2[C@@H](C)[C@H](O[C@H]3C[C@@](C)(OC)[C@@H](O)[C@H](C)O3)[C@@H](C)C(=O)O[C@H](CC)[C@@](C)(O)[C@H](O)[C@@H](C)C(=O)[C@H](C)C[C@@]2(C)O)O[C@H](C)C[C@@H]1N(C)C` was 100%.
Still for that read-out and setting: as for `CNCCCn1c2c(c3ccc(F)cc3c1=O)C(=O)c1cc(OC)cnc1-2`, the figure is -13.2% (active); as for `NC(=NCCCCCCN=C(N)/N=C(\N)Nc1ccc(Cl)cc1)/N=C(\N)Nc1ccc(Cl)cc1`, 23.9%; as for `O=C1CSC(c2ccccc2Cl)N1c1nnc(Cn2nnc3ccccc32)o1` (configuration not stated), 75%.
On to `O=C(O)CCC(=O)OC[C@@H](NC(=O)C(Cl)Cl)[C@H](O)c1ccc([N+](=O)[O-])cc1`, for which the growth is 106%.
As to `COc1ccc(-c2cc(-c3nnc(SCC(=O)Nc4ccc(C(C)=O)cc4)n3-c3ccccc3)c3ccccc3n2)cc1OC`, the growth is 97.7%.
On to `C[C@H](C(=O)N[C@@H](Cc1ccc(-c2ccccc2)cc1)C(=O)NC1CC(C)(C)N(C)C(C)(C)C1)c1ccc(-c2ccccc2)c(F)c1`, for which the growth is -47.8% (active).
The same measure, in the same setting: the value for `O=C(O)C1C(c2ccccc2)c2ccccc2C(O)C1CO` (configuration not stated) was 119%; that for `CSc1nc(Nc2ccc(S(=O)(=O)Nc3ccon3)cc2)c(C#N)c(-c2ccc(Cl)cc2)n1` was 98.5%.
As to `Cc1cc(C)c(C(=O)c2cccs2)c(C)c1`, the growth was 117%.
Still for that read-out and setting: the value for `COC(=O)C1(NC(=O)CNC(=O)OCc2ccccc2)CCCC1` was 98.2%; that for `Cc1cc(C)nc(NS(=O)(=O)c2ccc(Nc3nc4nc(SCc5ccccc5)nc(-c5ccc(O)cc5)c4c(=O)[nH]3)cc2)n1` was 96%.
The same measure, in the same setting: the value for `Nc1ccc(N=Nc2ccccc2)cc1[N+](=O)[O-]` was 75.2%; that for `NS(=O)(=O)c1cc2c(cc1Cl)NC=NS2(=O)=O` was 107%; that for `CCOC(=O)C1=CCC(n2cc(C)c(=O)[nH]c2=O)O1` (configuration not stated) was 104%.
Same read-out and setting: as for `C[C@@H]1C[C@@H]([C@@H](CC2CC(=O)NC(=O)C2)OC(=O)CC(=O)c2ccccc2)C(=O)[C@@H](C)C1`, the figure is 11.4%.
Regarding `OCc1n(Cc2ccc3ccccc3c2)cc[n+]1Cc1ccc2ccccc2c1`, the growth is 83.3%.
On the same count and under the same terms, as for `COc1cnc2c(c1)C(=O)c1c-2n(CCCNC2=NCCS2)c(=O)c2cc(F)ccc12`, the figure is 67.5%; as for `Cc1onc(-c2ccccc2Cl)c1C(=O)N[C@@H]1C(=O)N2[C@@H]1SC(C)(C)[C@@H]2C(=O)O`, 104%.
Take `C[C@H]1O[C@@H](O[C@H]2[C@@H](O)C[C@H](O[C@H]3[C@@H](O)C[C@H](O[C@H]4CC[C@]5(C)C6C[C@@H](O)[C@]7(C)[C@@H](C8=CC(=O)OC8)CC[C@]7(O)C6CC[C@@H]5C4)O[C@@H]3C)O[C@@H]2C)C[C@H](O)[C@@H]1O` (some centres not stated): the growth was -100% (active).
With `CC1CN(/N=C/c2ccc([N+](=O)[O-])o2)C(=N)O1` (configuration not stated), the growth was 104%.
Regarding `O=C1NCCc2c1noc2-c1ccccc1`, the growth is 97.8%.
The same measure, in the same setting: the value for `CC(=O)c1ccccc1NC(=O)C(C)(c1ccccc1)c1ccccc1` was 92.7%.
Same read-out and setting: as for `Cc1n(Cc2ccc3ccccc3c2)c2ccccc2[n+]1Cc1ccc2ccccc2c1`, the figure is 9.57% (active).
